# Test results published in ChEMBL document CHEMBL3988442, “University of Dundee, Small-Polar-MMV Screening Library” (2021).
# In all, about 66,000 compounds went through this assay and about 960 (1.5%) showed an effect of 50% or more. This is one part of a sample in which strong results are shown more often than they occur.
# Tested on: Trypanosoma brucei
# Test: Trypanosoma brucei 72 hour study
# Type: functional, organism-based
# Design: scale not given: in the data most compounds retested in dose-response had high values
smiles,measurement,setting,value
CC(C)CC(=O)N1CCC2(CC1)COCCN2Cc1ccc(F)cc1.O=C(O)C(F)(F)F,Percent Effect,"30 µM, 30.03 µM",17.24%
COc1ccc(C[C@H]2CNCC[C@@H]2OC)cc1.O=C(O)C(F)(F)F,Percent Effect,"30.3 µM, […]",-9.891%
C[C@@H]1CN(S(C)(=O)=O)C[C@]12CCN(Cc1cccnc1)C2=O.O=C(O)C(F)(F)F,Percent Effect,"30.3 µM, […]",-31.63%
Cc1cc(Cl)c(C)c(S(=O)(=O)N2CCN(Cc3ccncc3)CC2)c1Cl,Percent Effect,"30 µM, 30.03 µM",-52.63%
CNC(=O)[C@@H]1CN(C(=O)C2CCC2)C[C@H]1c1ccnc(N2CCCC2)n1.Cl,Percent Effect,"30.3 µM, […]",8.722%
Cn1cc(CCC(=O)N2C[C@@H]3CC[C@H](C2)N(Cc2ccccn2)C3)cn1,Percent Effect,"30.3 µM, […]",7.516%
CC(C)c1cc(NC(=O)CN2CCCC2c2noc(C(C)C)n2)on1 (stereo not given),Percent Effect,10 µM,-43.85%
same,Percent Effect,"30.3 µM, […]",0.3759%
CN(C(=O)NCc1ccncc1)C1CCCN(c2ccccc2)C1=O (stereo not given),Percent Effect,10 µM,-27.33%
COCCN1CCC2(CC1)CC(c1cccnc1)CO2.O=C(O)C(F)(F)F (stereo not given),Percent Effect,"30.3 µM, […]",-48.93%
Cc1c(C)n2c(SCC(=O)N3CCCCC3)nnc2[nH]c1=O,Percent Effect,"30.3 µM, […]",-16.73%
Cl.O=C1CC2(CCCNC2)C(=O)N1Cc1cccc(Cl)c1 (stereo not given),Percent Effect,"30.3 µM, […]",2.467%
CCC(C)NC(=O)Cn1c(Nc2cc(C)cc(C)c2)nc(C)cc1=O (stereo not given),Percent Effect,"30 µM, 30.03 µM",-43.03%
Cc1ccc(NCc2cncc3c2CCN(Cc2ccccn2)C3)nn1.Cl.Cl,Percent Effect,"30.3 µM, […]",-48.05%
O=C(O)C(F)(F)F.O=C([C@H]1CC[C@@H]2[C@@H](CCN2Cc2nccs2)O1)N1CCOCC1,Percent Effect,"30.3 µM, […]",-77.67%
NC[C@H]1CC[C@H](C(NC(=O)C2CC2)c2ccccn2)CC1 (stereo not given in full),Percent Effect,"30.3 µM, […]",-27.22%
C/C(=C\c1ccccc1)CN1CCCC(c2nnc3n2CCNCC3)C1.Cl (stereo not given),Percent Effect,"30.3 µM, […]",-29.45%
O=C(O)C(F)(F)F.O=C(O)C(F)(F)F.O=C1CC(c2ccncc2)C2(CCN(Cc3ccc(F)cc3)CC2)N1 (stereo not given),Percent Effect,"30 µM, 30.03 µM",27.71%
Cc1ccc(CN2CCC[C@]3(C(=O)O)CN(CC4CC4)C[C@@H]3C2)s1.O=C(O)C(F)(F)F.O=C(O)C(F)(F)F,Percent Effect,"30.3 µM, […]",-73.23%
CCCn1c(C)c(CC(=O)NCCC(N)=O)c2c1CC(C)(C)CC2=O,Percent Effect,"30 µM, 30.03 µM",-41.08%
Cc1nc(NC(=O)c2ccc(-n3ncc(C#N)c3N)cc2)sc1C,Percent Effect,10 µM,-25.11%
Nc1nc(CN2CCCC2Cn2cncn2)nc2ccccc12 (stereo not given),Percent Effect,10 µM,-61.59%
Cc1cnn(CC2CCCN2Cc2nc(N)c3ccccc3n2)c1 (stereo not given),Percent Effect,"30.3 µM, […]",51.47%
same,Percent Effect,"10 mM, 10 mM as filed; unlikely as a test dose",-16.65%
Cc1cnn(CC2CCCCN2Cc2nc(N)c3ccccc3n2)c1 (stereo not given),Percent Effect,"30 µM, 30.03 µM",14.94%
COCCN1CCn2cc(CNC(=O)c3cnn(C)c3)nc2C1.O=C(O)C(F)(F)F,Percent Effect,"30 µM, 30.03 µM",-33.8%
CC(C)CN1C[C@H]2C[C@H](C(=O)NC3CCC3)[C@@H](C1)O2.O=C(O)C(F)(F)F,Percent Effect,"30.3 µM, […]",-44.07%
Clc1cccc(-c2cccc(N3CCC(NC4CCOCC4)CC3)c2)c1,Percent Effect,"30 µM, 30.03 µM",100.7%
Cc1ccc(-c2cccc(N3CCC(NC4CCOCC4)CC3)c2)cc1,Percent Effect,"30 µM, 30.03 µM",8.614%
COc1cccc(-c2cccc(N3CCC(N[C@@H]4CCOC4)CC3)c2)c1,Percent Effect,"30 µM, 30.03 µM",9.147%
COC(=O)c1ccc(CNCc2ccn(C)n2)cc1,Percent Effect,"30.3 µM, […]",-7.529%
O=C(O)C(F)(F)F.O=C(O)C(F)(F)F.O=C1CCC2(CCN(Cc3ccc(F)cc3)CC2)N1CCN1CCCC1,Percent Effect,"30.3 µM, […]",-27.18%
Cc1nccc(-c2cccc(NCC(=O)N3CCOC(C)C3)c2)n1 (stereo not given),Percent Effect,"30.3 µM, […]",18.9%
Cc1nccc(-c2cccc(NCC(=O)N3CCCC(C)C3)c2)n1 (stereo not given),Percent Effect,"30.3 µM, […]",89.85%
Cc1nccc(-c2cccc(NCC(=O)N3CCNC(=O)C3)c2)n1,Percent Effect,"30.3 µM, […]",13.04%
Cc1nccc(-c2cccc(NCC(=O)N3CCCCCCC3)c2)n1,Percent Effect,"30 µM, 30.03 µM",-43.47%
Cc1nccc(-c2cccc(NCC(=O)N3CCc4sccc4C3)c2)n1,Percent Effect,"30 µM, 30.03 µM",51.17%
Cc1nccc(-c2cccc(NCC(=O)N3CCOCC3)c2)n1,Percent Effect,"30.3 µM, […]",18.69%
COc1cc(CNCC2CN(C3CC3)CCO2)cc(OC)c1.Cl (stereo not given),Percent Effect,"30 µM, 30.03 µM",10.22%
CC(C)CN1CCN(C(=O)c2ccncc2F)Cc2cccnc21.O=C(O)C(F)(F)F.O=C(O)C(F)(F)F,Percent Effect,"30 µM, 30.03 µM",-15.43%
NC1C=C(C(F)(F)F)NC=C1c1ccc(Cl)cc1 (stereo not given),Percent Effect,"30.3 µM, […]",-11.05%
COc1ccccc1N1CCC(CNCc2ccc(C#N)cc2)C1 (stereo not given),Percent Effect,"30.3 µM, […]",92.2%
same,Percent Effect,"10 mM, 10 mM as filed; unlikely as a test dose",66.86%
COc1ccccc1N1CCC(CNCc2cccc(C#N)c2)C1 (stereo not given),Percent Effect,"30 µM, 30.03 µM",38.86%
COc1ccc(CNCC2CCN(c3ccccc3OC)C2)cc1O (stereo not given),Percent Effect,"30.3 µM, […]",47.62%
same,Percent Effect,"10 mM, 10 mM as filed; unlikely as a test dose",-24.56%
COc1ccccc1N1CCC(CNCc2cccc(OC)c2OC)C1 (stereo not given),Percent Effect,"30 µM, 30.03 µM",106.6%
COc1ccccc1N1CCC(CNCc2cccc(O)c2)C1 (stereo not given),Percent Effect,"30 µM, 30.03 µM",-1.533%
COc1cccc(N2CCC(CNC(=O)NCc3ccco3)C2)c1 (stereo not given),Percent Effect,"30 µM, 30.03 µM",0.1518%
COc1cccc(CNCC2CCN(CC(C)O)CC2)c1OC (stereo not given),Percent Effect,10 µM,-41.05%
COc1cccc(N2CCC(CNCc3cccc(C#N)c3)C2)c1 (stereo not given),Percent Effect,"30.3 µM, […]",77.75%
same,Percent Effect,"10 mM, 10 mM as filed; unlikely as a test dose",-19.99%
COc1cccc(N2CCC(CNc3cc(C)nc4ncnn34)C2)c1 (stereo not given),Percent Effect,"30.3 µM, […]",-742.4%
CC(=O)N1CCC(Nc2cc(F)ccc2OCC2CCCO2)CC1 (stereo not given),Percent Effect,10 µM,-21.13%
COCC1CN(Cc2ccc(C)s2)Cc2nnn(C)c21.O=C(O)C(F)(F)F (stereo not given),Percent Effect,"30.3 µM, […]",-30.47%
O=C1C(NCc2nnc3n2CCCC3)CCN1c1ccccc1F (stereo not given),Percent Effect,10 µM,0.3109%
CN1[C@@H](C(=O)NCC2CC2)C[C@H]2CN(Cc3cccc(C#N)c3)C[C@H]21.O=C(O)C(F)(F)F.O=C(O)C(F)(F)F,Percent Effect,"30.3 µM, […]",-35.21%
CCN(C)c1ncnc2c1CCN(Cc1ccncc1)CC2.O=C(O)C(F)(F)F.O=C(O)C(F)(F)F.O=C(O)C(F)(F)F,Percent Effect,"30 µM, 30.03 µM",14.6%
CC1c2ncc(COc3cccnc3)n2CCN1Cc1ccco1 (stereo not given),Percent Effect,"30.3 µM, […]",-3.756%
CC(C)C1SCC(=O)Nc2c1cnn2-c1ccc(Cl)cc1 (stereo not given),Percent Effect,"30 µM, 30.03 µM",16.61%
CC(C)N(C)S(=O)(=O)c1ccc2c(c1)CCN(C(=O)c1cscn1)C2,Percent Effect,"30 µM, 30.03 µM",-38.59%
CN1CC[C@H](N(Cc2ccccc2)CC2CC2)C[C@H](O)C1,Percent Effect,"30.3 µM, […]",2.753%
CN1CC[C@H](N(C)Cc2ccccc2)C[C@H](O)C1,Percent Effect,"30.3 µM, […]",-4.232%
CN1CC[C@H](N(Cc2ccccc2)Cc2ccccc2)C[C@H](O)C1,Percent Effect,"30.3 µM, […]",67.88%
O=C(O)C(F)(F)F.O=C(c1ccsc1)N1CCO[C@@H]2CN(Cc3ccco3)CC[C@@H]2C1,Percent Effect,"30.3 µM, […]",-78.45%
CNC(=O)CN1CCOCC12CCN(CCc1ccccc1)CC2.O=C(O)C(F)(F)F.O=C(O)C(F)(F)F,Percent Effect,"30 µM, 30.03 µM",40.27%
CC(C)(C)C(NCC(=O)N1CCNC(=O)C1)c1ccccc1 (stereo not given),Percent Effect,"30 µM, 30.03 µM",-32.1%
CCc1nc(NS(=O)(=O)c2ccc(F)cc2Cl)no1,Percent Effect,"30.3 µM, […]",-4.749%
CCc1nc(NS(=O)(=O)c2cc(C)c(F)cc2Cl)no1,Percent Effect,"30.3 µM, […]",54.01%
CCc1nc(NS(=O)(=O)c2ccc(C)cc2Cl)no1,Percent Effect,"30 µM, 30.03 µM",33.48%
CN(C)C(=O)c1cnc2n1CCN(Cc1ccc3c(c1)OCO3)C2.O=C(O)C(F)(F)F,Percent Effect,"30.3 µM, […]",-102%
CC(O)CN1CCC(CNCc2cccc(Cl)c2)CC1 (stereo not given),Percent Effect,"30.3 µM, […]",36.81%
CC(O)CN1CCC(CNCc2cccc(Br)c2)CC1 (stereo not given),Percent Effect,"30 µM, 30.03 µM",-7.469%
CC(O)CN1CCC(CNCc2cccc(OC(F)(F)F)c2)CC1 (stereo not given),Percent Effect,10 µM,16.76%
CC(O)CN1CCC(CNCc2cccc(C(F)(F)F)c2)CC1 (stereo not given),Percent Effect,"30.3 µM, […]",86.87%
CC(O)CN1CCC(CNCc2ccc(OC(F)(F)F)cc2)CC1 (stereo not given),Percent Effect,10 µM,63.69%
CC(O)CN1CCC(CNCc2ccccc2OC(F)(F)F)CC1 (stereo not given),Percent Effect,"30 µM, 30.03 µM",-22.34%
COc1ccccc1CC1CCN(C(=O)CCN2CCOC2=O)CC1,Percent Effect,"30.3 µM, […]",4.544%
Cc1cc(N(C)C)cc(C2CCN(S(=O)(=O)c3cccnc3)C2)n1 (stereo not given),Percent Effect,"30.3 µM, […]",-0.05808%
O=C(C1CCC1)N1CCC2(CCCN2CC2CC2)CC1.O=C(O)C(F)(F)F,Percent Effect,"30.3 µM, […]",-53.73%
O=C(O)C(F)(F)F.O=C(c1cnccn1)N1CCCC2(CCN(Cc3ccsc3)CC2)C1,Percent Effect,"30.3 µM, […]",-8.407%
O=C(O)C(F)(F)F.O=C(c1ccccc1)N1C[C@H]2CCC[C@@]2(COCc2ccncc2)C1,Percent Effect,"30 µM, 30.03 µM",-75.85%
CCn1c(CN2CCCC(O)(c3ccc(F)cc3)CC2)cnc1SC.O=C(O)CC(O)(CC(=O)O)C(=O)O (stereo not given),Percent Effect,"30.3 µM, […]",-0.3019%
Fc1cccc(-c2nccnc2C2CCCNC2)c1 (stereo not given),Percent Effect,"30.3 µM, […]",-21.91%
CC(C)N1CCC(c2n[nH]cc2-c2ccnc(N)c2)C1 (stereo not given),Percent Effect,"30.3 µM, […]",2.3%
CCc1c(C)nc(-n2nc(C3CC3)cc2NC(C)=O)[nH]c1=O,Percent Effect,"30 µM, 30.03 µM",-1.646%
CN(Cc1ccccn1)C1COC2(CCN(Cc3nccs3)CC2)C1 (stereo not given),Percent Effect,"30 µM, 30.03 µM",58.22%
Cc1cc(C)n(-c2nc(C(=O)NCCN3CCC(C)CC3)cs2)n1,Percent Effect,"30.3 µM, […]",41.67%
CSc1nccc(N2CCC3(CCCN(Cc4cccc(C)c4)C3)C2)n1 (stereo not given),Percent Effect,"30.3 µM, […]",99.66%
CN(C)CCN1C2(CCN(Cc3nccs3)C2)c2ccccc2S1(=O)=O.O=C(O)C(F)(F)F.O=C(O)C(F)(F)F (stereo not given),Percent Effect,"30.3 µM, […]",-461.1%
O=C(O)C(F)(F)F.c1cncc(N2CCOCC3(CCCN(c4nncs4)C3)C2)c1 (stereo not given),Percent Effect,"30.3 µM, […]",1.277%
Cn1ccc2c(C(=O)N3CCN(C(=O)C4CCCC4)CC3)cccc21,Percent Effect,"30.3 µM, […]",-0.9219%
CC(C)CN1CCc2c(CN(C)Cc3ccco3)cncc2C1.Cl.Cl.Cl,Percent Effect,"30.3 µM, […]",-2.843%
CC(C)c1n[nH]c(C2CN(C(=O)Cn3ccccc3=O)CCO2)n1 (stereo not given),Percent Effect,"30.3 µM, […]",9.582%
CCOc1cc([C@@H]2N[C@H](c3nccs3)Cc3ccsc32)ccc1OC,Percent Effect,"30.3 µM, […]",9.707%
